Shown are actives, neighbours in structure and some others; about 2.4% of the full set was active somewhere.
D2 ag-1: agonists of human D2 dopamine receptor (beta-arrestin) | DiscoveRx PathHunter D2 beta-arrestin, luminescence, 90 min; 100% = 57 uM dopamine signal | activation, % (test concentration not listed) | 0.084% of 360,000 active; in the data active means activation above about 40%; inconclusive means between about 15% and that limit
Target sequence (P14416 whole entry, looked up): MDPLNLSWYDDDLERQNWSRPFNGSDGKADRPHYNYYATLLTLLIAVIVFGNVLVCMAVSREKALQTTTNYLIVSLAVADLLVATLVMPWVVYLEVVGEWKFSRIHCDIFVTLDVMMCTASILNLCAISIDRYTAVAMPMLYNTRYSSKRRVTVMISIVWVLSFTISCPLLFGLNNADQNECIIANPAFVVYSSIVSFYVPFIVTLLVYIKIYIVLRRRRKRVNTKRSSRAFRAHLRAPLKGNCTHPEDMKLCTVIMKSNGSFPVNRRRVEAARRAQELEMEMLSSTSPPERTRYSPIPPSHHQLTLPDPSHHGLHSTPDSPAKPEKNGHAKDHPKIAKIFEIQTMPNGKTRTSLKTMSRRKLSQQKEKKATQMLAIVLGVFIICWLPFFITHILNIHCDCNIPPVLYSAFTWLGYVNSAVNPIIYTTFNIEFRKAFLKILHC
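DiscoveRx PathHunter D2 beta-arrestin cells (2,100/well) attached overnight, then compound-stimulated 90 min at 37 C in HBSS/10 mM HEPES/0.1% Tween-20 buffer; beta-galactosidase complementation read by luminescence after 1 h at ambient temperature. Dopamine 57 uM final (EC100) as control.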
D2 PAM-1: human D2 receptor positive allosteric modulation; 0.23% of 360,000 active; DiscoveRx D2 beta-arrestin cells, luminescence, 90 min; 100% = 57 uM dopamine signal; potentiation, % (test concentration not listed); in the data active means potentiation above about 50%; inconclusive means mostly about 30% to 49%
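PathHunter beta-arrestin assay in DiscoveRx D2 cells. Compounds were added with an EC20 of dopamine (50 nM final) for 90 min at 37 deg C. Luminescence was read 1 h after detection reagent, with 57 uM dopamine as the EC100 control.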
D2 antag: D2 dopamine receptor (human) antagonism; P14416; HEK293 TREx D2 cells, calcium flux, dopamine EC80; inhibition, % at 10 µM; 2% of 340,000 active; AID 485344; in the data active means inhibition above about 30%; inactive means below that, where a call was filed; further: 0% is about no effect
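Measurement of antagonist activity uses fluorescent calcium dye in inducible HEK293 T-REx D2 cells: 10 s baseline, compound addition with 180 s read, EC80 dopamine addition with a further 180 s read.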
D2 ag-2: activates the human D2 dopamine receptor; P14416; HEK293 T-REx D2 cells, calcium flux agonist mode; activation, % at 2 µM; 0.53% of 340,000 active; AID 485358;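 active means activation over 3 SD above normal in the single-dose calcium agonist read, cut at about 30% in these data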; further: 0% is about no effect
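Agonism is scored from calcium flux in a force-coupled, inducible HEK293 cell line expressing D2, read kinetically for 180 s after compound addition against dopamine controls.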
D2 PAM-2: positively modulates the human D2 dopamine receptor allosterically; P14416; HEK293 T-REx D2, calcium flux, EC20 dopamine potentiation; potentiation, % at 10 µM; 0.34% of 340,000 active;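 active means potentiation over 3 SD above the plate norm, cut at about 30% in these data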; further: 0% is about no effect
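Cells plated with tetracycline inducer and held overnight at 30 C; calcium dye loaded 30–90 min at room temperature; baseline taken, compound added and read 180 s; EC20 dopamine then added and read 180 s.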
* = called active by the depositor; u = inconclusive; x = no result shown.

SMILES	D2 ag-1	D2 PAM-1	D2 antag	D2 ag-2	D2 PAM-2
Cc1ccc(Cn2ncc3c(N4CCN(C)CC4)ncnc32)cc1	5	-11	55*	0	-33
CC(=O)N1CCCC1c1nc2ccccc2n1Cc1ccccc1F (stereo unspecified)	x	x	x	24	-9
CC(NC(=O)CCC(=O)Nc1ccccc1O)c1ccccc1 (stereo unspecified)	-3	-12	x	x	x
O/N=C1\CCCCc2ccccc21	0	-5	33*	-1	-2
CCOC(=O)c1ccc(NC(=O)CSc2cc(-c3ccccc3)nc(C)n2)cc1	x	x	x	4	7
CSCCC(NS(=O)(=O)c1cccs1)C(=O)Nc1ccc(C)c(Cl)c1 (stereo unspecified)	x	x	x	0	15
O=C(c1cc(COc2ccc(F)cc2F)on1)N1CC[C@@H]2CCCC[C@H]2C1	-4	64*	-8	-1	1
C/C(=C\C(=O)c1ccncc1)Nc1ccccc1O	10	50*	x	x	x
O=C1CN(C(=O)COC(=O)c2cccs2)c2ccccc2N1	-5	-1	16	-1	16
CCCCc1nnc(SCC(=O)Nc2nccs2)n1C	0	8	-6	1	15
CCC(=O)Nc1sc2c(c1C(=O)Nc1ccc(Br)cc1)CCCCC2	x	x	x	x	-15
CCOC(=O)c1[nH]c(C)c(C(=O)N2CCOCC2)c1C	0	-1	3	1	3
Cc1ccc(C(=O)N2CCCC(CCC(=O)N3CCN(c4ccccn4)CC3)C2)cn1 (stereo unspecified)	-5	75*	-3	0	6
Oc1ccccc1C1Nc2cccc3cccc(c23)N1	13	61*	-3	1	20
CN(C)CCNC(=O)c1ccc(COCC(F)(F)F)cc1	1	3	16	1	x
O=C1Nc2ccccc2CCc2ccccc21	2	0	36*	0	-2
CCC(C)(C)NC(=O)CN(Cc1ccc2c(c1)OCO2)C(=O)CCC(=O)Nc1nccs1	-2	-7	41*	-1	4
CC(=O)NC12CC3CC(C1)CC(C(=O)N1CCN(S(=O)(=O)c4ccccc4[N+](=O)[O-])CC1)(C3)C2	-1	-2	45*	0	-15
COc1ccc(C(CNC(=O)COc2ccc(C)cc2)N2CCCCC2)cc1 (stereo unspecified)	x	x	x	-1	-26
COc1ccccc1CNC(=O)c1cc2ccc3ccc(C)[nH]c3c2n1	x	x	x	-1	-1
CN(CCN1CCc2ccccc2C1)Cc1nc(-c2ccc3c(c2)OCO3)no1	4	-15	44*	0	-22
COc1ccc(OC)c2sc(NC(=O)c3ccc(S(=O)(=O)N4CCCC4)cc3)nc12	x	x	x	2	-7
O=C(O)c1cnn(-c2nc(-c3cccc([N+](=O)[O-])c3)cs2)c1C(F)(F)F	-1	0	31*	1	-5
O=[N+]([O-])c1ccc(OCCN2CCNCC2)cc1	-2	-7	32*	1	-3
CCOC(=O)c1c(C)[nH]c(C)c1S(=O)(=O)N1CCCC(C(=O)N2CCN(c3cccc(C)c3C)CC2)C1 (stereo unspecified)	x	x	x	0	20
SMILES	D2 ag-1	D2 PAM-1	D2 antag	D2 ag-2	D2 PAM-2
COc1cc(/C=C/C(=O)OCC(=O)Nc2ccc(C)cc2[N+](=O)[O-])ccc1O	-4	-6	-28	1	9
Cc1ccc(C2CC(c3ccccc3)=NN2c2ccccc2)o1 (stereo unspecified)	-6	-9	36*	-1	-3
Cc1ccccc1NC(=O)CCNC(=O)Cn1ccc2ccccc2c1=O	x	x	x	1	5
O=C(COCc1cc(-c2ccc(F)cc2)on1)Nc1cccc(Cl)c1Cl	x	x	x	1	x
COc1cccc(/C=C/C(=O)Nc2ccc3nc4n(c(=O)c3c2)CCCC4)c1OC	1	2	-2	-1	35*
O=C(CC1NCCc2ccccc21)Nc1ccc(Cl)cc1 (stereo unspecified)	-1	-22	44*	5	-40
COc1ccc(NC(=O)c2oc3ccccc3c2NC(=O)Cc2cccs2)c(OC)c1	x	x	x	-1	3
CCOc1cc(N2CCOCC2)c(OCC)cc1NC(=O)C1=COCCO1	-5	-3	39*	1	5
CCc1ccc(NC(=O)COc2cccc(-n3cnnn3)c2)cc1	-2	-9	37*	0	-29
CCOC(=O)c1[nH]c(C)c(CCC(=O)N2CCN(c3cc(Cl)ccc3C)CC2)c1C	x	x	x	0	x
CCC(C(=O)Nc1ccc(C)c(Cl)c1)n1c(=O)c(-c2ccccc2NC(C)=O)nc2ccccc21 (stereo unspecified)	x	x	x	x	-10
Cc1nc(NS(=O)(=O)c2ccccc2)sc1NC(=O)Nc1ccc(Cl)cc1	6	-3	-18	1	-16
O=C(Nc1nc2c(F)cccc2s1)c1ccc([N+](=O)[O-])o1	-1	-6	33*	0	13
O=S(=O)(Nc1cccc(-c2ccc(N3CCCC3)nn2)c1)c1ccc(F)c(C(F)(F)F)c1	x	x	x	-2	7
COc1ccc(Cn2c(=O)[nH]c3cc(C(=O)N4CCN(c5cc(Cl)ccc5C)CC4)ccc3c2=O)cc1	x	x	x	0	18
COc1ccc(NS(=O)(=O)c2ccc(C)c(C(=O)NCC(c3ccco3)N(C)C)c2)cc1 (stereo unspecified)	-2	-19	23	1	-4
CN(C)C=NC(=O)c1cc(C(=O)c2ccccc2Cl)c[nH]1	-1	3	46*	0	-4
CN(C)CCCCOc1ccccc1-c1ccccc1	-1	-21	71*	4	-28
O=C(O)c1cc(-c2cccs2)nc2ccc(Br)cc12	x	x	34*	0	0
COc1cc(OC)cc(C(=O)Nc2cccc(-c3cn4ccsc4n3)c2)c1	x	x	x	0	-5
Cc1oc(-c2cccc(Cl)c2)nc1CSc1nc2c(c(=O)[nH]1)CCC2	-1	-7	8	-1	-1
CCCNC(=O)COc1ncnc2sccc12	7	7	33*	2	14
O=C(O)COc1ccccc1/C=N/NC(=O)C(O)c1ccccc1 (stereo unspecified)	-6	-5	-15	0	1
CCn1c(=O)c([N+](=O)[O-])c(NCC(O)c2ccccc2)c2ccccc21 (stereo unspecified)	-3	-27	-10	-1	-19
COc1ccc(CCNc2oc(/C=C/c3ccc(OC)c(OC)c3)nc2C#N)cc1	x	x	x	x	7
CCOc1ccc(/C=N/Nc2nc(=O)[nH]nc2C)cc1OC	-2	-3	-16	0	44*
Cc1ccccc1CSc1nnnn1-c1ccc(C(N)=O)cc1	0	-2	11	-1	-2
Cc1ccc(CNC(=O)CSc2ncc3c(n2)-c2cc(Cl)ccc2N(C)S3(=O)=O)cc1	x	x	x	0	-1
